# Source: PubChem
# SW480 rerep – inducers of DNA re-replication in SW480 colon cancer cells | SW480 DNA re-replication, Hoechst DNA content imaging, 48 h | Potency, µM (titrated, usually from 46.1 µM), inactives show top-dose re-replication activation, actives largely listed as activators | actives 1.8% (n = 340,000); also: potency is read from the fitted curve at half-maximal effect; % of control where 0% means no effect; nearly all actives have a fitted effect of over 55% in size
#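 Hoechst fluorescence of nuclei (405 nm excitation, 500-530 nm emission) measured by plate-scanning imager after 48 hr compound exposure at 37 C; re-replication scored as increased number of nuclei with elevated intensity.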
# Giardia kill – kills Giardia lamblia | AID 540267 | Giardia lamblia trophozoite viability | actives 0.15% (n = 340,000) | activity change, % at 7.66 µM, hits read low; in the data active = activity change below about -80%; inconclusive = between about -30% and that limit;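 also: parasites exposed to compound for two days anaerobically before the ATP read; % is scaled to controls: 0 for no effect and ±100 for the full control effect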
#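 Luminescence from cellular ATP indicates surviving trophozoites (100 cells/well) following 48 hrs anaerobic compound treatment at 37 deg C; signal develops 15-30 min at room temperature.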
# uPA generation – cell surface uPA generation inhibition; cell surface uPA generation assay, qHTS; actives 0.31% (n = 330,000); Potency, µM (top dose mostly 38.3 µM), for the others: at the top dose activity change, negative = inhibition, most hits filed as inhibitors; active = well fitted inhibition curve with a large enough effect; inconclusive = small, poorly fitted or top-dose-only effect; inactive = no such curve, though single readings can be large or run the other way; tested in mouse RAW 264.7 cells; also: potency is read from the fitted curve at half-maximal effect; % is scaled to controls: 0 for no effect and ±100 for the full control effect; nearly all actives have a fitted effect of over 55% in size
# MCF10A rerep – DNA re-replication induction in MCF 10a cells; MCF 10A DNA re-replication, Hoechst nuclear intensity, 48 h; Potency, µM (doses to about 46.1 µM), without a hit: at the top dose activity, positive = re-replication, actives largely listed as activators; actives 2.9% (n = 350,000); also: potency is read from the fitted curve at half-maximal effect; % of control where 0% means no effect; nearly all actives have a fitted effect of over 50% in size
# The depositor's hits bear a star; i = inactive; ? = inconclusive; · = no result shown; ! = not confirmed by another sample; [ ] = another dose, or the depositor's remark. An excerpt weighted towards active compounds, which were near 4.3% of everything screened. Unless noted, calls follow the shape of the dose curve; as a rule, active = well fitted activation curve with a large enough effect; inconclusive = small, poorly fitted or top-dose-only effect; inactive = no such curve, though single readings can be large or run the other way.
SMILES,SW480 rerep,Giardia kill,uPA generation,MCF10A rerep
O=C(/C=C/c1ccccc1)NC(NC(=S)Nc1cccc(Cl)c1)C(Cl)(Cl)Cl (stereo unspecified),?,-11.4,-9.0%,7.31µM*
Cc1ccc2nc(N3C(=O)C(O)=C(C(=O)c4ccc(C)o4)C3c3ccco3)sc2c1 (stereo unspecified),9.7%,-5.4,-9.1%,18.4µM*
COc1ccc(S(=O)(=O)N2CCCCC2)cc1NC(=O)CN(C)C1CCCCC1,-0.6%,11.3,-8.2%,8.3%
COc1ccccc1C(=O)NCCNc1nc2cc(C)cc(C)c2cc1C#N,21.9%,7.2,17.8%,?
CC1CC(C)CN(Cc2nc(N)nc(Nc3ccc4ccccc4c3)n2)C1 (stereo unspecified),9.2µM*,-12.2,-7.3%,5.8µM*
O=C(/C=C/c1ccc(Cl)cc1)NC(=S)Nc1ccccc1C(=O)O,16.4µM*,-5.8,?,?
COc1cc(CN2CCN(Cc3c[nH]c4ccccc34)CC2CCO)cc(OC)c1 (stereo unspecified),0.9%,17.9,-16.5%,0.2%
CCc1ccc(C(=O)C(C)OC(=O)Cc2n[nH]c(=O)c3ccccc23)cc1 (stereo unspecified),?,2.4,-16.1%,14.6µM*
[O-][N+]1=c2ccc(Nc3ccccc3)cc2=NC12CCCCC2,7.31µM*,-3.9,-9.7%,7.31µM*
CC(=O)[O][Al][O]C(C)=O,i,·,·,1.2%
COc1ccc(Cl)cc1NC(=O)Nc1ccccc1C(N)=O,4.4%,-8.5,3.16µM*,7.2%
CSc1ccc(C(c2c(C(=O)O)[nH]c3ccccc23)c2c(C(=O)O)[nH]c3ccccc23)cc1,?,-11.5,11.0%,20.6µM*
COc1ccccc1[C@@H]1C(c2ccc(F)cc2)=NN(c2ccccc2)[C@H]1C(=O)N1CCOC1=O,20.6µM*,12.6,-1.8%,4.11µM*
CC1CCN(C2=NC(=O)/C(=C/c3cn(-c4ccccc4)nc3-c3cccc(S(=O)(=O)N(C)C)c3)S2)CC1,20.6µM*,0.0,-7.1%,5.3%
Cc1ccc(N(CC(=O)Nc2cc(C)cc(C)c2)S(=O)(=O)c2c(C)noc2C)cc1,?,-27.8,-11.5%,?
O=C(CCl)N1CCN(S(=O)(=O)c2ccc3ccccc3c2)CC1,?,-15.9,-5.5%,14.6µM*
O=C(NNC(=O)c1cc(Br)c(Br)s1)c1csc(N2CCOCC2)n1,1.0%,5.1,3.7%,-1.6%
CCC(CO)Oc1cc(NCc2ccc(C)c(C)c2)c2ncn(C(C)C)c2c1 (stereo unspecified),5.17µM*,-13.7,?,14.6µM*
Cc1oc(=O)cc(OCc2ccccc2)c1C,6.5%,-0.4,14.7%,1.5%
O=C(CCN1C(=O)C2C3CCC(C3)C2C1=O)Nc1ccc(Br)cc1 (stereo unspecified),11.6µM*,3.9,-2.0%,18.5%
Cc1ccc(C(=O)Cn2c(=N)n(CCN3CCOCC3)c3ccccc32)cc1,-9.8%,-17.5,-3.0%,-8.0%
CC(C)NC(=O)NC(=O)COC(=O)c1c2c(nc3ccccc13)CCC2,0.0%,-6.8,-12.1%,23.1µM*
O=C(Cc1ccc(Cl)cc1)NCC(=O)N1CCCCCC1,?,4.0,-0.8%,-12.2%
O=c1oc2ccccc2c2c1C(c1ccc(Cl)cc1)Nc1ccc3ccccc3c1-2 (stereo unspecified),14.1%,3.9,8.2%,?
CCN(c1ccc(OC)cc1)S(=O)(=O)c1cc(-c2cc(C)no2)ccc1C(C)C,1.0%,-11.9,-25.0%,10.3µM*
SMILES,SW480 rerep,Giardia kill,uPA generation,MCF10A rerep
O=C(OCc1ccccc1)c1cccnc1,6.7%,·,·,2.5%
O=C(Nc1cccc(Cl)c1)c1ccc(F)c(S(=O)(=O)N2CCN(c3ccccn3)CC2)c1,-0.5%,21.5,-6.1%,23.1µM*!
Cc1ccc(C(OCC(O)CNCc2ccc(F)cc2)c2ccccc2)cc1 (stereo unspecified),5.17µM*,30.0,11.2%,2.59µM*
COc1ccc(C2=Nn3c(nnc3-c3ccccc3Cl)SC2)cc1OCC1CC1,16.4µM*,-4.8,?,?
COc1cc(N[C@@H](C)CCCN)c2ncccc2c1,?,·,·,-3.7%[20.6 µM]
CC(C)[C@H](NC(=O)c1cccc(CN(Cc2ccccc2)C(=O)/C=C/c2ccccc2)c1)C(=O)O,-1.8%,-7.7,0.1%,4.3%
COc1ccc(OC)c(NC(=O)CN(Cc2ccccc2)S(C)(=O)=O)c1,-31.0%,-2.2,-9.2%,1.03µM*
C=CCn1c(SCc2nc3ccccc3c(=O)[nH]2)nc2scc(C3CC3)c2c1=O,?,13.7,3.1%,20.6µM*
COc1ccc2nc(N3CCCCC3)c(C#N)cc2c1,?,-7.6,-2.2%,16.4µM*
Cn1cc(/C=C/C(=O)c2ccccc2)c2ccccc21,?,-2.2,-2.9%,?
Oc1ccc(Br)cc1-c1ccnn1-c1ccccc1,?,6.9,-8.8%,7.31µM*
CCN(CC)CCN(Cc1cc2ccc(C)cc2[nH]c1=O)C(=O)Nc1ccc(Cl)cc1,-0.3%,12.7,2.7%,-7.2%
O=C(Cc1ccc2c(c1)OCCO2)Nc1cc(Cl)ccc1N1CCOCC1,-5.9%,-1.8,2.7%,?
COc1cc2c(cc1OC)C(c1ccc(O)cc1)NCC2 (stereo unspecified),-2.1%,-16.5,-0.1%,-0.3%
COc1ccccc1CCC(=O)Nc1ccc2c(c1)CN(Cc1ccc(C)o1)CC2,2.5%,15.2,1.6%,1.5%
CCNC1=C(Cl)C(=O)c2ccccc2C1=O,?,-5.7,-12.4%,?
CC(/C=C1\SC(=S)N(NC(=O)c2cccc(O)c2)C1=O)=C\c1ccccc1,-4.8%,10.8,0.0%,11.6µM*
Cc1cc(C)c2nc(NNC(=O)c3ccc(S(=O)(=O)N4CCCC(C)C4)cc3)sc2c1 (stereo unspecified),?,24.4,5.62µM*,14.6µM*
Cc1cccc(N2CCN(C(=O)COc3ccc4c(c3)CCC4)CC2C)c1 (stereo unspecified),-12.5%,5.2,7.3%,?
CCn1nc(NC(=O)c2cccs2)c2cc3ccccc3nc21,14.6µM*,-10.5,0.9%,18.4µM*
C#CCOCCOCCOCCNc1nc(N2CCN(C(=O)CCCCCCCCCCNC(=O)[C@H](CCCCN)n3cc(C[C@@H](C)CC)nn3)CC2)nc(N2CCN(C(=O)CCCCCCCCCCNC(=O)[C@@H]([C@H](C)O)n3cc(C)nn3)CC2)n1,19.8%[9.22 µM],-19.6,?,11.6µM*
CC(=O)Nc1cccc(NC(=O)C2CCCN2C(=O)Nc2cccc(C)c2)c1 (stereo unspecified),-15.5%,-10.6,1.4%,9.2µM*
CC1(C)Cc2c(C#N)c(NCCN3CCOCC3)nc(-c3ccccc3)c2CO1,7.31µM*,-3.0,-1.2%,0.2%
CN(C)c1ccc(-c2nc3cnccn3c2Nc2ccc3c(c2)OCCO3)cc1,-17.8%,29.9,-0.8%,18.4µM*
